High-throughput results from PubChem.
G9a block – qHTS Assay for Inhibitors of Histone Lysine Methyltransferase G9a; 350,000 tested, 8.8% active; G9a H3K9 monomethylation, AlphaScreen, 2 h; AID 504332, 2011; Potency, µM (doses to about 102 µM), inactives show at the top dose activity, negative = inhibition, usual class: inhibitors; further: potency means the concentration at half of the fitted maximal effect; nearly all actives have a fitted effect of over 75% in size
Target sequence (Q96KQ7 913-1193 limits assumed): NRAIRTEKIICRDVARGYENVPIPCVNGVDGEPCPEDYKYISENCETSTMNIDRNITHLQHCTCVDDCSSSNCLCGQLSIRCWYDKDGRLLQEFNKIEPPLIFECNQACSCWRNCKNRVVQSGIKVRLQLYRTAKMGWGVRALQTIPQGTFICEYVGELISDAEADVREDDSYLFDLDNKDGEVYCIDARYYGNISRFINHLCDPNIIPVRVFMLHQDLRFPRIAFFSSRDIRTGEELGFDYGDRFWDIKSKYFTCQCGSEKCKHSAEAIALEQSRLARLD
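Chemiluminescent proximity detection of H3K9 monomethylation, read after 10 min bead incubation in the dark. Reaction: 20 nM G9a, 500 nM biotin-H3K9 peptide, 20 uM SAM cofactor, 2 h, room temperature, following 15 min enzyme-compound preincubation.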
Tau fibril FP – qHTS for Inhibitors of Tau Fibril Formation, Fluorescence Polarization; Microtubule-associated protein tau (Homo sapiens), P10636; K18 P301L tau heparin fibrillization, Alexa594 FP, 6 h; Potency, µM (top dose mostly 57.7 µM), for the others: top-dose activity, negative = inhibition, hits mostly inhibitors; 280,000 tested, 0.39% active; AID 1468, 2008; further: potency means the concentration at half of the fitted maximal effect; nearly all actives have a fitted effect of over 55% in size
Target sequence (P10636 561-689 P618L limits assumed): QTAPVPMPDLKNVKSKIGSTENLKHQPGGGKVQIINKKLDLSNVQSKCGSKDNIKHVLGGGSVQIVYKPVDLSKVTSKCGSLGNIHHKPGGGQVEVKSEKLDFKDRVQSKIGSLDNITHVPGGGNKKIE
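Human K18 P301L fragment (15 uM unlabeled plus 0.24 uM Alexa 594-labeled) in 100 mM sodium acetate pH 7 with compound, aggregation induced by 20 uM heparin for 6 hr at 37 C. ThT (30 uM) added for 1 hr, then Alexa 594 FP read.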
Sfp inh – qHTS Assay for Inhibitors of Bacillus subtilis Sfp phosphopantetheinyl transferase (PPTase). 4'-phosphopantetheinyl transferase ffp (Bacillus subtilis), Q9F4F7. Biochemical Sfp PPTase activity, qHTS. Potency, µM, inactives show largest response in the series, negative = inhibition, hits mostly inhibitors. 310,000 tested, 3.5% active. AID 1490, 2009;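 further: the enzyme is Sfp with the accession as filed and its product quenches rhodamine fluorescence; potency means the concentration at half of the fitted maximal effect; 0% = enzyme reaction without inhibitor and -100% = no enzyme wells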
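After 15 min at room temperature with compound, 15 nM Sfp received 5 uM rhodamine-CoA plus 12.5 uM BHQ-2-ybbR (50 mM Hepes pH 7.6, 10 mM MgCl2). Rate came from the fluorescence difference over 30 min, ex 525/em 598 nm.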
FBPA coupling cs – qHTS Assay for Inhibitors of Fructose-1,6-bisphosphate Aldolase from Giardia Lamblia: Coupling assay counterscreen. coupling enzyme system counterscreen, AmpLite Red fluorescence. 290,000 tested, 0.67% active. AID 2472, 2010. activity change, negative = inhibition, % at 58.2 µM, hits read low; in the data active means activity change below about -30%
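First, compound is pin-transferred into glyceraldehyde-3-phosphate coupling-enzyme reagent at 57.5 uM final and held 10 min at RT. Next, substrate, coupling system and AmpLite Red are added. After 20 min RT, fluorescence (525/598 nm) is read.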
Tau fibril ThT – qHTS for Inhibitors of Tau Fibril Formation, Thioflavin T Binding. Microtubule-associated protein tau (Homo sapiens), P10636. 270,000 tested, 2.1% active. recombinant tau K18 P301L, heparin-induced fibrillization, ThT fluorescence. Potency, µM (doses to about 57.4 µM), without a hit: at the top dose activity, negative = inhibition, actives largely listed as inhibitors; further: potency means the concentration at half of the fitted maximal effect; nearly all actives have a fitted effect of over 55% in size
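Using a mix of unlabeled (15 uM) and Alexa 594-labeled (0.24 uM) tau K18 P301L, heparin-triggered fibrillization over 6 hr at 37 C was scored by ThT fluorescence.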
Tau fluor counter – Counterscreen qHTS for Inhibitors of Tau Fibril Formation, Fluorescence Polarization; Potency, µM (titrated, usually from 57.7 µM), inactives show at the top dose activity change, negative = decrease; tau K18 P301L (four-repeat tau fragment) Alexa594 fluorescence, heparin fibrillization; 280,000 tested, 0.93% active; further: potency means the concentration at half of the fitted maximal effect; nearly all actives have a fitted effect of over 55% in size
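Human K18 P301L tau (15 uM unlabeled plus 0.24 uM Alexa 594-labeled, final) in 100 mM sodium acetate pH 7 was mixed with compound and 20 uM heparin and incubated 6 hr at 37 C.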
The depositor's hits bear a star; ? = inconclusive; / = not tested or not shown; [ ] = another dose, or the depositor's remark. Only some compounds are listed: those with a hit (about 11% of all), similar ones and a draw of the others. Unless noted, the call rests on the fitted dose curve; in most records, active means well fitted curve in the direction sought with a large enough effect; inconclusive means small, poorly fitted or top-dose-only effect, or another doubt; inactive means no such curve, though single readings can be large; an effect the other way counts as inactive or inconclusive. Unless noted, on the % scale 0 is the no-effect control and ±100 the full control effect.

SMILES | G9a block | Tau fibril FP | Sfp inh | FBPA coupling cs | Tau fibril ThT | Tau fluor counter
CCN1C(=O)CC(c2ccccc2)CC1=O | 3%[2.33 µM] | / | / | / | / | /
Cc1ccc(CNC(=O)c2ccc(N3Cc4ccccc4Oc4ncccc43)s2)cc1 | 11%[59 µM] | 2% | / | / | -4% | -24%
O=C(NC(=S)Nn1cnnc1)c1ccc(F)cc1Cl | 14µM* | / | 50µM* | 0 | / | /
O=C(Nc1cccc(F)c1)N1CCCC2(CCN(S(=O)(=O)c3ccccc3)CC2)C1 | 7%[12.7 µM] | / | 14% | 3 | / | /
COc1cc(C(=S)N2CCCCC2)ccc1O | 50µM* | -13% | 45µM* | -37* | -23% | -17%
O=C(O)COc1ccc2c(c1)O/C(=C\c1ccco1)C2=O | 10µM* | / | ? | 3 | / | /
CCn1c(-c2cccc(Cl)c2)n[nH]c1=S | 6.3µM* | -2% | 1% | 4 | -14% | -2%
NC(=O)c1c(NC(=O)CCCC(=O)O)sc2c1CCCCCC2 | 50µM* | -2% | 79µM* | 6 | 4% | -1%
COc1c(C)cccc1C(=O)NC(=S)Nc1ccccc1N1CCCC1 | 32µM* | / | 9% | / | / | /
CC(=O)/C(=C/N(C)C)C(=O)Nc1ccc(Cl)cc1Cl | ? | 8% | -7% | 3 | -3% | -3%
COc1ccc(-c2csc(/C(C#N)=C\c3ccc(OC)c([N+](=O)[O-])c3)n2)cc1 | 13%[59 µM] | 0% | 2% | 0 | ? | -27%
COCCn1nnnc1CN1CCOCC1 | 50µM* | 2% | -2% | -2 | 1% | 3%
Cc1cc(C)c(NC(=O)CSc2nnc(Cc3cccn3C)n2-c2ccc(F)cc2)c(C)c1 | 45µM* | 0% | 50µM* | 7 | -5% | -1%
O=C1OC(c2cccs2)=N/C1=C\c1ccc(-c2ccccc2Cl)o1 | 40µM* | -9% | -12% | 12 | ? | -12%
CC(=O)c1cccc2c(O)c(C3=Nc4ccccc4C3=O)[nH]c12 | ? | ? | 40µM* | -48* | 3.5µM* | ?
COc1ccc(-c2cc(C(=O)NC(Cc3cc4ccccc4[nH]3)C(=O)O)c(C)o2)cc1OC (stereo unspecified) | 32µM* | -9% | 22µM* | 1 | ? | ?
O=c1[nH]c2ccc(S(=O)(=O)N3CCCCC3)cc2o1 | ? | -4% | -2% | 8 | -7% | -6%
O=C(Nc1cc(S(=O)(=O)N2CCOCC2)ccc1O)c1ccc2c(c1)S(=O)(=O)c1ccccc1C2=O | 4.5µM* | -3% | 20µM* | 4 | ? | -29%
Clc1ccccc1-c1ccc(/C=N/n2cnnc2)o1 | -19% | 9% | 5% | 0 | -15% | -7%
O=C(NNc1nc(-c2ccccc2)cs1)c1cccs1 | 6%[59 µM] | 5% | ? | 0 | ? | -21%
Cc1cc(/C=N/n2c(COc3ccccc3)nc3ccccc3c2=O)c(O)c([N+](=O)[O-])c1 | -21%[59 µM] | 14% | -1% | 0 | 11µM* | ?
O=C1CC(=O)N(Cc2ccco2)C(=O)N1 | ? | ? | 50µM* | 0 | ? | -18%
C/C(=N\NC(=O)c1ccc(CN2CCOCC2)cc1)c1ccc([N+](=O)[O-])cc1 | 36%[59 µM] | -4% | -8% | 5 | 3% | -3%
Cc1cc(=O)[nH]c(SC(C)C(=O)Nc2cccc3ccccc23)n1 (stereo unspecified) | -3% | / | 8% | 6 | / | /
COC(=O)c1cc(C(=O)Nc2nnc(CC(C)C)s2)cc([N+](=O)[O-])c1 | -18%[59 µM] | 1% | -2% | 6 | -9% | -10%
SMILES | G9a block | Tau fibril FP | Sfp inh | FBPA coupling cs | Tau fibril ThT | Tau fluor counter
O=C(CCCc1ccc(-c2ccccc2F)cc1)Nc1ccc(O)cc1 | / | ? | 21% | 1 | ? | 11µM*[quencher]
N#Cc1c(Cl)c(Cl)c2nnc(-c3ccc(Br)cc3)n2c1Cl | 13µM* | 3% | 3% | 9 | ? | -14%
COc1ccc(CN2CCN(C(=O)CC(C)C)CC2)c(OC)c1OC | ? | 0% | ? | 0 | -5% | 2%
Cc1cccc(NC(=O)c2cc3c(=O)n(Cc4ccco4)ccc3nc2C)c1 | -4%[59 µM] | -5% | / | / | -2% | -3%
Cc1nc2ccn(Cc3ccco3)c(=O)c2cc1C(=O)NCc1ccc(F)cc1 | 4%[59 µM] | -1% | / | / | 2% | -3%
C#C[C@]1(OC(C)=O)CC[C@H]2[C@@H]3CCC4=C/C(=N/O)CC[C@@H]4[C@H]3CC[C@@]21CC | -43%[12.7 µM] | / | 79µM* | / | / | /
CCC1C/C(=C\c2cccnc2)C(=O)/C(=C/c2cccnc2)C1 (stereo unspecified) | 14%[59 µM] | ? | ? | -1 | 10µM* | -11%
CCOc1ccccc1NC(=O)C1CCN(C(=O)C2CC(=O)N(c3ccc(C)cc3)C2)CC1 (stereo unspecified) | 15% | / | 9% | -1 | / | /
Cc1cc(C)cc(-n2ccnc2SCC(=O)Nc2ccc(C)c(Cl)c2)c1 | 10µM* | -21% | / | / | -15% | ?
Cc1c(C)n(C(=O)CN2CCN(c3ccccc3)CC2)c2ccccc12 | 50µM* | -7% | ? | -2 | -4% | -9%
COc1ccc(C(=O)OCC(N)=O)cc1[N+](=O)[O-] | 11%[59 µM] | 9% | 12% | -1 | 5% | 9%
CC(=O)NNC(=O)c1ccncc1 | -5%[59 µM] | 1% | 12% | 0 | -4% | -5%
Cc1ccc(NC(=S)Nc2cccc(S(=O)(=O)Nc3c(C)n(C)n(-c4ccccc4)c3=O)c2)cc1 | 45µM* | -2% | -30% | 3 | 1% | -4%
Cc1ccc(/C=N/Nc2ccc(F)cc2)s1 | 50µM* | / | 1% | -2 | / | /
O=C(COC(=O)c1ncc(Cl)c(Cl)c1Cl)NC(=O)c1ccccc1 | -30% | / | / | / | / | /
FC(F)(F)c1cccc(-n2c(Cn3nnc4ccccc43)n[nH]c2=S)c1 | / | 7% | 89µM* | 2 | 1% | 3%
Cc1cccc(OCCCC(=O)Nc2ccc(S(=O)(=O)Nc3nccs3)cc2)c1C | 45µM* | / | 11% | 5 | / | /
COc1ccc(-n2c(CNC(=O)c3cc(OC)c(OC)c(OC)c3)n[nH]c2=S)cc1 | 8.9µM* | 2% | -13% | / | 0% | 0%
COC(=O)c1ccc(NC(=O)c2nn(C)c3c2COc2ccccc2-3)cc1 | 16µM* | 4% | / | / | ? | -24%
CCN1CCN(CCCNC(=O)c2ccc3c(c2)NC(=O)c2ccccc2S3)CC1 | ? | -4% | 13% | 4 | -14% | -6%
O=C1N/C(=N/O)S/C1=C/c1cccc([N+](=O)[O-])c1 | -37% | 6% | 4% | 9 | ? | -15%
